Common to all, as to assay: glycan array binding signal (z-score within array); higher = stronger binding
Common to all, as to details: glycan notation: IUPAC condensed, linker removed

Assay [1] has as its target Fuc(a1-2)Gal(b1-3)GalNAc(b1-3)Gal(a1-4)Gal(b1-4)Glc. A digest of the protocol: (§1)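 Glycan array data came from 3228 arrays in the Consortium for Functional Glycomics database, and only arrays with an available protein sequence were kept. Glycan names were put into IUPAC-condensed notation, and columns mapping to the same glycan were averaged. The binding signal is a within-array Z-score, averaged across arrays of one protein sequence run at different concentrations or buffers and across linkers. A negative Z-score can be read as non-binding.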

The target of assay [2] is Fuc(a1-2)Gal(b1-3)[Fuc(a1-4)]GlcNAc. An outline of the steps:
as §1

The target of the next assay is Fuc(a1-2)[Gal(a1-3)]Gal. A digest of the protocol:
as §1

Assay [3] deals with Fuc(a1-3)[Gal3S(b1-4)]GlcNAc. A digest of the protocol: as §1
The target of the next assay is Gal(a1-4)Gal(b1-4)Gal. An outline of the steps: as §1
Another assay concerns the target Gal(a1-4)Gal(b1-4)GalNAc. An outline of the steps:
as §1

For the next assay, the target named is Gal(a1-4)GlcNAc. A digest of the protocol: as §1
Assay [4] addresses Gal(b1-3)GalNAc(b1-3)Gal(b1-4)Glc. An outline of the steps:
as §1

Assay [5] has as its target Gal(b1-4)GalNAc(b1-3)[Fuc(a1-2)]Gal(b1-4)GlcNAc. A digest of the protocol: as §1
In assay [6] the target is GalNAc(b1-3)Gal(a1-4)Gal(b1-4)GlcNAc. An outline of the steps:
as §1

For assay [7], the target named is GlcNAc(b1-3)[GlcNAc(b1-4)][GlcNAc(b1-6)]GlcNAc. An outline of the steps:
as §1

The target of assay [8] is GlcNAc(b1-3)[GlcNAc(b1-6)]GlcNAc. An outline of the steps:
as §1

The target in assay [9] is GlcNAc(b1-4)GlcNAc(b1-4)GlcNAc(b1-4)GlcNAc(b1-4)GlcNAc. A digest of the protocol:
as §1

The target of assay [10] is Man(a1-2)Man(a1-2)Man(a1-3)[Man(a1-2)Man(a1-6)[Man(a1-3)]Man(a1-6)]Man(b1-4)GlcNAc(b1-4)GlcNAc. An outline of the steps:
as §1

The target of a further assay is Man(a1-3)[Man(a1-6)]Man. An outline of the steps: as §1
The target of assay [11] is Neu5Ac(a2-3)Gal(b1-3)GlcNAc6S. A digest of the protocol: as §1
In assay [12] the target is Neu5Ac(a2-8)Neu5Ac(a2-8)Neu5Ac(a2-3)[GalNAc(b1-4)]Gal(b1-4)Glc. An outline of the steps: as §1
The target in assay [13] is Fuc(a1-2)Gal(b1-3)GalNAc(b1-3)Gal(b1-4)Glc. An outline of the steps: as §1
The target of a further assay is Fuc(a1-2)Gal(b1-4)Glc. A digest of the protocol:
as §1

The target of assay [14] is Fuc(a1-2)Gal(b1-4)GlcNAc(b1-3)Gal(b1-4)GlcNAc. An outline of the steps:
as §1

The target of a further assay is Gal(a1-6)Glc. An outline of the steps: as §1
The target in assay [15] is Gal(b1-3)[Fuc(a1-4)]GlcNAc(b1-3)Gal(b1-4)GlcNAc. A digest of the protocol: as §1
Assay [16] has as its target Gal(b1-3)[Neu5Ac(a2-6)]GlcNAc. A digest of the protocol: as §1
The target in assay [17] is Gal(b1-3)[Neu5Ac(a2-6)]GlcNAc(a1-4)Gal(b1-4)Glc. An outline of the steps:
as §1

The next assay concerns the target GalNAc(b1-4)GlcNAc. A digest of the protocol: as §1
For a further assay, the target named is GlcA(b1-6)Gal. A digest of the protocol: as §1
The target of another assay is GlcNAc(b1-3)Gal. A digest of the protocol:
as §1

Assay [18] deals with GlcNAc(b1-4)GlcNAc(b1-4)GlcNAc. An outline of the steps: as §1
Assay [19] has as its target Man(a1-2)Man(a1-2)Man(a1-3)Man. A digest of the protocol:
as §1

Assay [20] deals with Man(a1-3)[Man(a1-6)]Man(b1-4)GlcNAc(b1-4)GlcNAc. An outline of the steps: as §1
A further assay addresses Man(b1-4)GlcNAc. A digest of the protocol:
as §1

This is one part of a sample in which the strongest signals are shown more often than they occur.

B1: RNase 1 (Homo sapiens) (protein)
chain: KESRAKKFQRQHMDSDSSPSSSSTYCNQMMRRRNMTQGRCKPVNTFVHEPLVDVQNVCFQEKVTCKNGQGNCYKSNSSMHITDCRLTNGSRYPNCAYRTSPKERHIIVACEGSPYVPVHFDASVEDST
On to B1, for which the “glycan array binding signal (z-score)” value in assay [1] is 1.93; in assay [2] it was -0.174; with Fuc(a1-2)[Gal(a1-3)]Gal, -0.14; in [3], -0.168; with Gal(a1-4)Gal(b1-4)Gal, 7.93; in the assay with Gal(a1-4)Gal(b1-4)GalNAc, 8.87. The “glycan array binding signal (z-score)” value with Gal(a1-4)GlcNAc was -0.225; in assay [4], 0.641; in assay [5] it was -0.218; in assay [6], 0.455; in [7], -0.069; in assay [8], -0.116. Further, the “glycan array binding signal (z-score)” value was -0.028 in assay [9]; -0.153 in [10]; -0.147 with Man(a1-3)[Man(a1-6)]Man; -0.204 in assay [11]; -0.187 in assay [12].

B2: TbCVNHOb (Tuber borchii) (protein)
chain: GSHIGPYMSFYASSEDVRTIEEGGRTWLVGRARRADGSWQDIKLDLDNIIGNRDGHLTWGEQNFTQSASDIRFNFEGGSNVPVLRAKLRNAAGGEQESDLNLGERLTNNNGDLVFN
Consider B2, for which the “glycan array binding signal (z-score)” value in [1] was 2.01; in assay [13], 4.24; with Fuc(a1-2)Gal(b1-4)Glc, 0.347; in assay [14], -0.268; in [3], -0.469; with Gal(a1-4)Gal(b1-4)Gal, 4.24. For the same molecule, the “glycan array binding signal (z-score)” value in the assay with Gal(a1-6)Glc was 0.38; in assay [15], -0.231; in assay [16] it was -0.484; in assay [17], 4.83; in assay [5] it was -0.367; with GalNAc(b1-4)GlcNAc it was -0.366. For the same molecule, the “glycan array binding signal (z-score)” value in the assay with GlcA(b1-6)Gal was -0.483; with GlcNAc(b1-3)Gal, -0.16; in assay [7], -0.077; in [18], -0.364; in assay [19] it was 5.4; in assay [10], -0.449. In addition, the results for the “glycan array binding signal (z-score)” value (in [20]; in the assay with Man(b1-4)GlcNAc; in assay [11]) were -0.197, 0.106 and -0.045, respectively.

Source of the values: the supplement of paper PMC8728848.
